Experimental data as given in PubChem BioAssay (EPA / NIEHS).
A structure can be active in one record and inactive in another. Activity calls are given as the source filed them. How the source made its calls: active means hit-call score of the fitted dose curve at least 0.9, where 1 is the maximum; inactive means score below 0.9.

Assay: CCTE_Mundy_HCI_Cortical_Synap_Neur_Matur_NeuriteLength: CCTE's Synaptogenesis and Neurite Maturation Assay in rat cortical cells for Neurite Length, Mundy Lab (AID 2284214)
Method: CCTE_Mundy_HCI_Cortical_Synap&Neurite_Matur is a multiplexed, cell-based-readout assay that uses rat primary cortical cells with measurements taken at 288.33 hours after chemical dosing in a microplate: 96-well plate.CCTE_Mundy_HCI_Cortical_Synap_Neur_Matur_NeuriteLength is one of eight components of the CCTE_Mundy_HCI_Cortical_Synap&Neurite_Matur assay. It measures synaptogenesis and neurite maturation related to neurite length using High Content Imaging of fluorescently labelled markers.[…] Using a type of morphology reporter, loss -of-signal activity can be used to understand developmental effects.
Cells are plated onto 96 well plates and allowed 2 hr for attachment to the substrate. At days in vitro (DIV) 5, Cytosine Arabinoside (AraC) is added to arrest glial cell growth. Chemicals are dosed and a media change is performed at DIV 7 of differentiation and is continued through DIV 12 when the experiment is terminated. Cells are fixed with […] and Hoechst Dye. Cells are stained using Millipore Mouse anti-MAP2MAB3418 (1:800) and Millipore Rabbit anti-Synaptophysinsc-1750 (1:250) primary antibodies and Alexa Fluor-488 goat anti-mouse and AlexaFluor-546 goat anti-rabbit secondary antibodies to label neuronal cell nuclei, synapses and neurites. A Cellomics ArrayScan VTi HCS Reader is used for automated image acquisition and analysis of neurite outgrowth.

Compound | outcome | AC50
O=C(Nc1ccccc1-c1ccc(Cl)cc1)c1cccnc1Cl | inactive | 
CCOP(=O)(OCC)Oc1nc(Cl)c(Cl)cc1Cl | inactive | 16.2 µM (active)
CC(C)(C)C(=O)C(Oc1ccc(Cl)cc1)n1cncn1 (stereo not drawn) |  | 7.05 µM (active)
N#CN=C1SCCN1Cc1ccc(Cl)nc1 | inactive | 
CS(=O)(=O)c1cc(C(F)(F)F)ccc1C(=O)c1cnoc1C1CC1 | inactive | 
CCSC(=O)N1CCCCCC1 | inactive | 
CCN(CC)c1nc(C)cc(OP(=S)(OC)OC)n1 |  | 78.6 µM (active)
COP(=O)(OC)O/C(C)=C/C(=O)N(C)C | inactive | 
CO/N=C(/C1=NOCCO1)c1ccccc1Oc1ncnc(Oc2ccccc2Cl)c1F |  | 4.34 µM (active)
CCNC(=O)NC(=O)C(C#N)=NOC | inactive | 
COC(=O)N(C(=O)N1CO[C@@]2(C(=O)OC)Cc3cc(Cl)ccc3C2=N1)c1ccc(OC(F)(F)F)cc1 | inactive | 
CS(=O)(=O)c1ccc(C(=O)C2C(=O)CCCC2=O)c([N+](=O)[O-])c1 | inactive | 
C=C(C)CN(CC)c1c([N+](=O)[O-])cc(C(F)(F)F)cc1[N+](=O)[O-] |  | 5.64 µM (active)
CC1(C)C(C=C(Cl)Cl)C1C(=O)OC(C#N)c1cccc(Oc2ccccc2)c1 (stereo not drawn) | inactive | 
Cc1c(COC(=O)[C@@H]2[C@H](/C=C(\Cl)C(F)(F)F)C2(C)C)cccc1-c1ccccc1 |  | 3.7 µM (active)
COP(=S)(OC)SCn1nnc2ccccc2c1=O | inactive | 
CN/C(=N\[N+](=O)[O-])NCc1cnc(Cl)s1 | inactive | 
